The subject of test [1] is Plasmodium falciparum Sir2 (PF13_0152, Sir2A). Nature of the test: Plasmodium falciparum Sir2A binding compounds – biochemical, small-molecule microarray, 635 nm fluorescence, primary screen (AID 1098).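 Further: score merges spot fluorescence intensity with its signal-to-noise ratio.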 Particulars: fluorescence 635 nm, higher = more signal.
Test [2] can be described thus: probe aDKK1 binding to arrayed compounds – biochemical, biotinylated probe, 635/667 nm fluorescence, primary screen (AID 1099).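 Further: score merges 667nm spot fluorescence with signal to noise across triplicate slides.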 The note with it: small-molecule microarray, higher = more signal.
A short description of test [3]: probe aCHRDL2 binding to arrayed compounds – biochemical, biotinylated probe, 635/667 nm fluorescence, primary screen (AID 1100). The note with it: small-molecule microarray, higher = more signal.
Test [4] in a line: change in splice reporter luminescence, either direction, cell-based, HEK293, spliceosome inhibition project, primary screen (AID 1101).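 Further: HEK293 cells carrying a splicing-competent luciferase reporter gene; test concentration not given here.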 Particulars: HEK293 splicing luciferase reporter, 24 h, higher = more signal, called active from +8 up or from −8 down. A general note: In a reporter assay the amount or activity of a reporter protein is the signal.
For test [5], the target named is Fibroblast growth factor 10 (Homo sapiens) (UniProt O15520). Kind of test: compounds binding fibroblast growth factor 10 – biochemical, small-molecule microarray, 635 nm fluorescence, primary screen (AID 1102). Particulars: FGF10 binding, fluorescence 635 nm, higher = more signal.
For test [6], the system named is glycogen synthase kinase-3 (GSK3A per assay name; protocol says GSK3B). Kind of test: compounds binding glycogen synthase kinase-3 – biochemical, small-molecule microarray, 635 nm fluorescence, GSK3A, primary screen (AID 1103). Further: the record names both GSK3A and GSK3B. The note with it: fluorescence 635 nm, higher = more signal.
Test [7] deals with Epidermal growth factor receptor (Homo sapiens) (UniProt P00533). Nature of the test: compounds binding epidermal growth factor receptor – biochemical, small-molecule microarray, 635 nm fluorescence, primary screen (AID 1104).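 Further: score merges 667 nm emission intensity with spot signal to noise over triplicate slides.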 The note with it: EGFR binding, higher = more signal.
The target in test [8] is Follistatin-related protein 3 (Homo sapiens) (UniProt O95633). Kind of test: compounds binding follistatin-related protein 3 – biochemical, small-molecule microarray, 635 nm fluorescence, primary screen (AID 1105).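 Further: score merges emission near 667 nm and signal to noise per printed spot across three slides.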 The note with it: FSTL3 binding, higher = more signal.
The target in test [9] is Dickkopf-related protein 1 (Homo sapiens) (UniProt O94907). Kind of test: small molecules binding DKK1 protein – biochemical, small-molecule microarray, 635 nm fluorescence scan, primary screen (AID 1106).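 Further: score merges emission near 667 nm with signal to noise over three replicate slides.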 The note with it: higher = more signal.
For test [10], the system named is Inhibin beta A chain (activin A). Nature of the test: small molecules binding activin A – biochemical, small-molecule microarray, 635 nm fluorescence scan, primary screen (AID 1107).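 Further: mouse activin A protein probed at 4.33 µg/mL on printed slides; score merges bound-protein fluorescence near 667 nm with spot signal-to-noise.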 Particulars: INHBA, higher = more signal.
Test [11] deals with Human papillomavirus type 1a protein E7 (residues 44-93). Kind of test: small molecules binding HPV E7 44-93 – biochemical, small-molecule microarray, residues 44-93, 635 nm fluorescence, primary screen (AID 1108).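 Further: E7 fragment applied at 1 µg/mL in TBST for 1 h at 4 C; score combines spot fluorescence with its signal to noise ratio.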 Particulars: fluorescence 635 nm, higher = more signal.
Test [12] can be described thus: hepatitis C replication reporter changes, two-sided – Huh7 cells, luciferase reporter, HCV replication inhibitor project, primary screen (AID 1109).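 Further: huh7 hepatoma cells harbouring a luciferase neomycin HCV replicon reporter; luciferase luminescence as measure of HCV replicon replication; test concentration not given here.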 Particulars: Huh7 HCV replicon luciferase reporter, 48 h; higher = more signal.
In test [13] the target is Left-right determination factor 2 (Homo sapiens) (UniProt O00292). Nature of the test: small molecules binding LEFTY2 protein – biochemical, small-molecule microarray, 635 nm fluorescence scan, primary screen (AID 1110). Particulars: higher = more signal.
Test [14] addresses Calmodulin-1 (Homo sapiens) (UniProt P0DP23). Nature of the test: small molecules binding calmodulin-1 with EGTA – biochemical, small-molecule microarray, Cy5-labelled CALM1, profiling panel (AID 1111).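 Further: labelled calmodulin applied in Tris saline Tween buffer holding calcium plus EGTA and DTT.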 Particulars: Cy5-CALM1 binding fluorescence, higher = more signal.
For test [15] the target is unchanged. Kind of test: small molecules binding Ca-loaded calmodulin-1 – biochemical, small-molecule microarray, Cy5-labelled CALM1, plus calcium, artefact control for SMM control-protein annotation, profiling panel (AID 1112).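 Further: score merges spot fluorescence with signal to noise from triplicate slides.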 Particulars: Cy5-CALM1 binding fluorescence, higher = more signal.
Test [16] in a line: probe aWnt5a binding to arrayed compounds – biochemical, biotinylated probe, 635/667 nm fluorescence, primary screen (AID 1113).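 Further: score merges 667 nm fluorescence intensity with signal-to-noise per printed feature.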 Particulars: small-molecule microarray, higher = more signal.
A short description of test [17]: probe aShh binding to arrayed compounds – biochemical, biotinylated probe, 635/667 nm fluorescence, primary screen (AID 1114).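 Further: probe is biotin-labelled aShh protein from a stem cell growth factor screen; measures binding of labelled protein to compounds printed on the slide; score merges feature fluorescence at 667 nm with signal-to-noise.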 Particulars: small-molecule microarray, higher = more signal.
The nature of test [18]: probe aNog binding to arrayed compounds – biochemical, biotinylated probe, 635/667 nm fluorescence, primary screen (AID 1115).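 Further: probe is biotinylated aNog protein used at 0.15 µg/mL for 1 h at 4 C; z-score combines 667 nm fluorescence of each spot with its signal to noise.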 Particulars: small-molecule microarray, higher = more signal.
Test [19] concerns the target Torsin-1A-interacting protein 1 (Homo sapiens) (UniProt Q5JTV8). Kind of test: compound microarray binding of lysate hLAP1 – cell lysate, small-molecule microarray, COS7 lysate, 635/667 nm fluorescence, primary screen (AID 1116). Particulars: 635 nm fluorescence, higher = more signal.
In test [20] the target is Alpha-bungarotoxin (Bungarus multicinctus) (UniProt P60615). Kind of test: compounds binding labelled alpha-BTX control protein – biochemical, small-molecule microarray, Alexa647 label, 635/667 nm fluorescence, artefact control for SMM control protein annotation, profiling panel (AID 1117). The note with it: alpha-BTX-A647 binding fluorescence, higher = more signal.

Active and inactive are the calls of the source.

Chain of Fibroblast growth factor 10 (Homo sapiens) (O15520 whole entry, looked up): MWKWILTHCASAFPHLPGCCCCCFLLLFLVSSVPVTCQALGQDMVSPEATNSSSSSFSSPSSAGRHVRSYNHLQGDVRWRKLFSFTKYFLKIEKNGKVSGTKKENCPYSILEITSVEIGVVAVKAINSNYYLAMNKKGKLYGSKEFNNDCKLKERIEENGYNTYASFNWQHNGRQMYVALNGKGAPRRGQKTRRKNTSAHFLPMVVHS
Chain of Left-right determination factor 2 (Homo sapiens) (O00292 whole entry, looked up): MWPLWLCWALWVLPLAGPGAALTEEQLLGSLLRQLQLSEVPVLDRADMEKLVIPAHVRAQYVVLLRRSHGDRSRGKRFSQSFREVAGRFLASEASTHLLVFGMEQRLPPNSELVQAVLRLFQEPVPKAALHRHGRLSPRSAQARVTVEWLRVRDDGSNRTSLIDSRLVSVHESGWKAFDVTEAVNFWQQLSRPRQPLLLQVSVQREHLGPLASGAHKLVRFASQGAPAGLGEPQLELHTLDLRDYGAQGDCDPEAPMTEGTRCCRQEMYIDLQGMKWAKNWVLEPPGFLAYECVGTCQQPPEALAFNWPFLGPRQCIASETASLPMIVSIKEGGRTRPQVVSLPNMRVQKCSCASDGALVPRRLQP
Chain of Epidermal growth factor receptor (Homo sapiens) (P00533 whole entry, looked up): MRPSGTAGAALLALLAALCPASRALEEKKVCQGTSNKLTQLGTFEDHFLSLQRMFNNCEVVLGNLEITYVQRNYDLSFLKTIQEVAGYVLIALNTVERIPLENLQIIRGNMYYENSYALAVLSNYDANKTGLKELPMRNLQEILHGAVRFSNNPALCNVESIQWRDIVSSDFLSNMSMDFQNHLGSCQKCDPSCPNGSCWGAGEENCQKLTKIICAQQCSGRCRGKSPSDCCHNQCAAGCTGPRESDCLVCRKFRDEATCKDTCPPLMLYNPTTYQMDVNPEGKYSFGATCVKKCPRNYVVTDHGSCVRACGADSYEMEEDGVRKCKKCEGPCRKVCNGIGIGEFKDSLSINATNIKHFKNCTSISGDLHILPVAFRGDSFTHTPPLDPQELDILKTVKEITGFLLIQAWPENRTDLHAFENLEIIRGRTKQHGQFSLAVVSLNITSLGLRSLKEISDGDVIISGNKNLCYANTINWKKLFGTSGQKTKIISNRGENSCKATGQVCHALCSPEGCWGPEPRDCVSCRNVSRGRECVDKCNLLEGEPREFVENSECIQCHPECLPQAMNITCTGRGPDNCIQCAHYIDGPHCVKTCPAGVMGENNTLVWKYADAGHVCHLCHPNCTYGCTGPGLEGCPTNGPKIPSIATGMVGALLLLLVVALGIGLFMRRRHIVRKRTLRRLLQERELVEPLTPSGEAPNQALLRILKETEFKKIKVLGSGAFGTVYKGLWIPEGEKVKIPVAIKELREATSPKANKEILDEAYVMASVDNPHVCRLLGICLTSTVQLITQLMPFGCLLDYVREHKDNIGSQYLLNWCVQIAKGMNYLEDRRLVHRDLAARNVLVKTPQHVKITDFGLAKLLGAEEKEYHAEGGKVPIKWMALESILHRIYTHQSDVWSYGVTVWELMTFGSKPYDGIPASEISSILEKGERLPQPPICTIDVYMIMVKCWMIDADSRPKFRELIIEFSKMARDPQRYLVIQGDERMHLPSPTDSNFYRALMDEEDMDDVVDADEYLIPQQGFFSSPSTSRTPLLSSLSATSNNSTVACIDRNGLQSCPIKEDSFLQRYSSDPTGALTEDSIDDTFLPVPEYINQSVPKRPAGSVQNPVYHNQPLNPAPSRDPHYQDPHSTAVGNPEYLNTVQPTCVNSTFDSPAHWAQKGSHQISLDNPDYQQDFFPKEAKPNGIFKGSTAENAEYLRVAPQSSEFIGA
Chain of Alpha-bungarotoxin (Bungarus multicinctus) (P60615 whole entry, looked up): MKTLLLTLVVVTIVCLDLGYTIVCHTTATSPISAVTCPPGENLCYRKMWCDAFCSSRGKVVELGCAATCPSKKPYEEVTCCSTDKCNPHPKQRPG
Chain of Torsin-1A-interacting protein 1 (Homo sapiens) (Q5JTV8 whole entry, looked up): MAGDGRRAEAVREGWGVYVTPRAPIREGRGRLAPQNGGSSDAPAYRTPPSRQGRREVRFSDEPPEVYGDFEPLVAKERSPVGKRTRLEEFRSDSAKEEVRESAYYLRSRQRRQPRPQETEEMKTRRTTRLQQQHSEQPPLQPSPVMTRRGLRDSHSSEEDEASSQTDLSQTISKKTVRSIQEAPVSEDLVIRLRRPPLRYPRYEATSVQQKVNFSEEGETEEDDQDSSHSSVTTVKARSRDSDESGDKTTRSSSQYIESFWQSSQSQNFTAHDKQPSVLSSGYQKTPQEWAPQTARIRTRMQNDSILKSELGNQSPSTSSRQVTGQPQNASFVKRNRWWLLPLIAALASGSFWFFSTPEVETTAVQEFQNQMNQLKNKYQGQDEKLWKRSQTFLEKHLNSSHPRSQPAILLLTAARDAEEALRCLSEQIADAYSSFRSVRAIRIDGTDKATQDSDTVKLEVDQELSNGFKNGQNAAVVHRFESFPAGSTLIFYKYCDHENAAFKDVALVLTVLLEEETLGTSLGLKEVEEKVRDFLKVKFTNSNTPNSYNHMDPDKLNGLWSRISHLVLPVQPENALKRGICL
Chain of Dickkopf-related protein 1 (Homo sapiens) (O94907 whole entry, looked up): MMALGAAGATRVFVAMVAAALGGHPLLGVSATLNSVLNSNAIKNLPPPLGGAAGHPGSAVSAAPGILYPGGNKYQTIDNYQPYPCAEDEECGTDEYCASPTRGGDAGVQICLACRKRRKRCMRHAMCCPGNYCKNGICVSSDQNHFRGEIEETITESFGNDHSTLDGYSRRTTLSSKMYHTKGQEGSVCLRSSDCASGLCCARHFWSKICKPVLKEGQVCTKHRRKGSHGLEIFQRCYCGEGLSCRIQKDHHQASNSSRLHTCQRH
Chain of Follistatin-related protein 3 (Homo sapiens) (O95633 whole entry, looked up): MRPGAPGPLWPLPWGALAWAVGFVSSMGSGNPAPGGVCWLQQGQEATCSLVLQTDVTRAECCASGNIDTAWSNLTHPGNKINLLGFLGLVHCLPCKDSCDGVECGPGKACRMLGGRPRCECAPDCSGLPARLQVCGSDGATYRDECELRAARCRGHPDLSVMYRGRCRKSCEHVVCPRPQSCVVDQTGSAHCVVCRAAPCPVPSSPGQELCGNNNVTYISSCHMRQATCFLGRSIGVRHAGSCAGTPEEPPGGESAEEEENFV

For the compound `CCOC(=O)C1=CC[C@@H](c2ccccc2)N(S(=O)(=O)c2ccc(C)cc2)[C@H]1c1ccccc1I`, the composite z-score is 0.88 in [1]; 0.655 in test [2]; 1.13 in test [3]; 0.619 in [5]; 0.698 in test [6]; 0.467 in [7]. Besides, the composite z-score came out at 0.806 in test [8]; 0.254 in test [9]; 0.471 in [10]; 0.77 in [11]; 0.316 in test [13]; 1.82 in [14]. Moreover, the composite z-score in test [15] is 0.944; in test [16], -0.0195; in test [17] it was -0.0769; in test [18] it was -0.327; in test [19] it was 0.911; in [20], 1.19. Also, the z-score in test [4] was -0.0553 (inactive); in [12], -0.839.

Regarding `COC(=O)[C@@]1(Cc2ccc(OC)cc2)[C@H]2c3cc(C(=O)N(C)C)[nH]c3C[C@H]2CN1C(=O)c1ccccc1`, the composite z-score in [1] was 1.03; in test [2], 0.416; in [3] it was 0.564; in [5] it was 1.12; in test [6], -0.54; in [7] it was -0.144. Moreover, the composite z-score in test [8] is -0.273; in test [9], -0.465; in [10], 0.0999; in test [11], -0.65; in test [13] it was -0.228; in [14], -0.0912. Moreover, the composite z-score was -0.242 in test [15]; -0.176 in test [16]; 0.128 in test [17]; 0.516 in test [18]; -0.223 in test [19]; 0.0334 in test [20]. Besides, the z-score is 0.569 (inactive) in [4] and -0.536 in test [12].

Turning to `CN(C)CCCNC(=O)[C@@]1(C)c2ccccc2C(=O)N(Cc2ccc(OC(F)(F)F)cc2)[C@H]1c1ccc(CO)cc1`, the composite z-score was 1.33 in test [1]; -0.0469 in [2]; 0.63 in test [3]; -0.365 in test [5]; -0.417 in [6]; -0.786 in test [7]. For the same compound, the composite z-score is -0.811 in test [8]; -0.912 in test [9]; 0.462 in test [10]; 0.0228 in test [11]; -1.01 in test [13]; -0.415 in [14]. Also, the composite z-score in [15] was 0.522; in [16], -0.115; in test [17], -0.0978; in test [18], 0.738; in [19] it was 1.76; in test [20], 1.5. Also, the z-score in test [4] was 0.399 (inactive); in test [12], -2.26.

In the case of `CC(C)=C1C(=O)C(c2ccccc2)=C2CN3C(=O)N(CCc4ccccc4)C(=O)[C@]3(C)[C@H]21`, the composite z-score is 1.27 in test [1]; 0.915 in test [2]; 1.13 in test [3]; 0.139 in test [5]; -0.701 in test [6]; -0.276 in test [7]. For the same compound, the composite z-score in test [8] was -0.0755; in [9], -0.538; in [10], 1.02; in test [11] it was 0.186; in [13], -0.245; in test [14], 1.16. Moreover, the composite z-score was determined as 0.0844 in test [15]; 0.0825 in test [16]; 0.748 in [17]; 0.794 in test [18]; 0.149 in test [19]; 0.196 in test [20]. The z-score in [4] is 1.15 (inactive); in [12] it was -0.44.

In the case of `COc1ccc([Si](C)(C)[C@@H]2[C@@H](CC(=O)N3Cc4ccccc4C[C@H]3CO)O[C@]3(C(=O)N(Cc4cccc(N5CCOC5=O)c4)c4ccccc43)[C@H]2C)cc1`, the composite z-score in test [1] is 1.21; in [2], -0.503; in test [3], -0.562; in test [5], 0.628; in test [6], 0.717; in [7], 1.01. Besides, the composite z-score in test [8] is 1.37; in test [9], 1.21; in [10], 0.792; in [11], 1.02; in [13] it was 0.736; in test [14], -0.695. The composite z-score in [15] was -0.611; in test [16], -0.0684; in [17], -0.0243; in test [18] it was -0.397; in test [19], 0.0192; in test [20] it was 0.258. The z-score was -0.589 (inactive) in test [4] and -3.46 in [12].

Turning to `O=C(NCc1ccc(F)cc1)[C@H]1C[C@H]2C(=O)N3CCC[C@H]3C(=O)N2[C@H]1c1ccc(O)cc1`, the composite z-score is 0.605 in test [1]; -0.294 in test [2]; -0.292 in [3]; -0.0335 in test [5]; -0.73 in test [6]; 0.192 in test [7]. Further, the composite z-score is -0.423 in [8]; 0.889 in test [9]; -0.964 in [10]; -0.512 in [11]; 0.124 in test [13]; -0.178 in test [14]. Further, the composite z-score was -0.386 in [15]; -0.176 in [16]; -0.366 in test [17]; -0.344 in [18]; 0.424 in [19]; -0.374 in [20]. For the same compound, the values for the z-score in test [4] and in test [12] were -1.62 (inactive) and 0.85, respectively.
